Measured values: ChEMBL document CHEMBL4888484, “Replenishing the malaria drug discovery pipeline: Screening and hit evaluation of the MMV Hit Generation Library 1 (HGL1) against asexual blood stage Plasmodium falciparum ,using a nano luciferase reporter read-out” (2022)
The campaign covered roughly 4,800 compounds. About 410 (8.5%) showed an effect of 50% or more. Only a selection was taken, and strong results are over-represented in it overall.

What follows are compounds tested on Plasmodium falciparum (assay: Confirmatory screen in NF54 pLDH assay, in single point, at 2uM, 72h). Settings: timepoint 72 hour.
Format: functional, Erythrocyte

SMILES	% Inhibition
Cc1ncsc1[C@@H]1CC(=O)Nc2nc(N3CCC(C)CC3)nc(O)c21	-19%
CCc1ccc(C2=Nc3cccnc3N(CC(=O)Nc3c(C)cc(C)cc3C)C(=O)C2)cc1	2%
CCC(CC)N1CC(C(=O)NC2COc3ccc(C)cc32)CC1=O (stereo not drawn)	-21%
O=C1C[C@@H](c2cccc(Br)c2)c2c(O)nc(N3CCOCC3)nc2N1	-7%
CC(C)C1(C)CC(=O)N(C(C(=O)O)c2ccccc2)C1=O (stereo not drawn)	-6%
CCn1nccc1CNc1ccc(F)cc1F	2%
CCN(C(=O)[C@H]1CCN(C)[C@@H](C)C1)C1CCCC1	11%
CCOC(=O)c1oc(NC(=O)OC(C)(C)C)nc1C(F)(F)F	5%
C[C@H]1C(=O)N(C)C[C@@H](CNS(=O)(=O)c2ccccc2)N1Cc1cccnc1	9%
Cc1cc(CS(=O)(=O)NCCOc2ccc(Cl)cc2)on1	2%
COc1cc(N2CCn3c(nc4cc(Cl)ccc43)C2)ccc1NC(=O)C1CCCCC1	-13%
Cc1ccccc1-c1cc2c(N3CCN(C4CCCCC4)CC3)nccn2n1	4%
C[C@@H]1C[C@@H](Nc2ccccc2)c2ccccc2N1C(=O)COc1ccc(Br)cc1	10%
CCNS(=O)(=O)c1cc(C)ccc1C	8%
CCCN(CC(=O)N(Cc1ccccc1)Cc1ccc(C)o1)C(=O)c1ccco1	-5%
Cc1ccn(Cc2nc(N)nc(N(C)C)n2)c(=O)c1C#N	4%
COc1c2c(cc3c1[C@@H](C#CCOc1ccccc1)[N+](C)(C)CC3)OCO2	68%
COc1cccc(-n2c(C)cc(C(=O)N3CCNC(=O)CC3)c2C)c1	-5%
O=C1CN(C(=O)C2CC2c2ccccc2C(F)(F)F)CCN1 (stereo not drawn)	-4%
Cc1ccc(-c2csc(NC(=O)c3cccc(C(=O)Nc4nc(-c5ccc(C)cc5C)cs4)n3)n2)c(C)c1	-7%
Clc1ccc(Cl)c(-c2ccc(CNn3cnnc3)o2)c1	11%
CCC(CC)C(=O)Nc1cccc(Cl)c1C	4%
CCn1cnc2c(N3CCC[C@H](c4ccncc4)C3)ncnc21	77%
O=S1(=O)N=C(n2ccnc2)c2ccccc21	-17%
Cc1ccccc1S(=O)(=O)NCc1nnc(C(=O)Nc2ccc(F)cc2F)s1	11%
O=C(Nc1ccc(F)cc1)c1c(-c2ccc(Cl)cc2)nc2n1CCS2(=O)=O	-4%

SMILES	% Inhibition
Oc1ccccc1CCN[C@H]1CCc2ccc(F)cc21	95%
O=C1CCC(Nc2ccc(Br)cn2)C(C2CC2)N1 (stereo not drawn)	15%
O=C(Nc1ccc2c(c1)OCCCO2)c1ccsc1	5%
C[C@H](C(=O)NCC1CCN(Cc2ccccc2F)CC1)C1CCOCC1	3%
Cc1cc2nc(C)c(=O)n(Cc3ccc(C(=O)N4CCC(Cc5ccccc5)CC4)cc3)c2cc1C	12%
O=C(O)C[C@H](NC(=O)c1cscn1)c1ccc(Cl)s1	-23%
Cc1cnccc1NCCNC1CCN(c2ccc(Cl)cc2)CC1	96%
C[C@@H](N)C(=O)N1CCc2cc(-c3ccccc3)ccc21	11%
CN1CCC(NCC[C@@H](Cc2ccccc2Cl)c2ccc(Cl)cc2)CC1	92%
O=C(C1CC1c1ccccc1)N(c1ccc(F)cn1)C1CCOCC1 (stereo not drawn)	7%
Cc1ccc(C2c3ccsc3CCN2CCC(=O)N2CCN(C(=O)Cc3cccs3)C(C)C2)cc1 (stereo not drawn)	26%
C[C@H](N)c1ccc(Nc2ncc3cc(-c4ccncc4)ccc3n2)cc1	101%
Cc1cc(OC[C@@H](O)CNC(C)(C)CC(C)(C)C)cc(C)c1Cl	57%
Cc1noc(Cl)c1CC(=O)N1CCCC(C)(C)CC1	20%
Cc1cc(C(=O)N2CCC3(CCNCC3)CC2)ccc1F	7%
Cc1cc(C)n(C(=O)CNC(=O)c2ccccn2)n1	14%
Clc1ccccc1COc1ccc(CNC2CCCCC2)cc1	7%
CCc1ccc(C2=C[C@@H](c3cccc(OC)c3)n3ncc(C(=O)Nc4ccc(C)cc4)c3N2)cc1	70%
O=C(NCc1ccncc1)c1ccco1	-2%
Cc1cccc(C)c1Oc1ccccc1NC(=O)CCc1nnc[nH]1	4%
Cc1nc2cc3c(cc2n1CC(=O)Nc1ccc(Cl)cc1)OCCCO3	15%
C[C@H](NC(=O)CC1(C)CCCCC1)c1cnn(C)c1	-5%
Cc1noc(C)c1NC(=O)CCS(=O)(=O)c1ccc2ccccc2c1	4%
CC[C@H]1Cn2c(C(=O)NC3CCCC3)cc3c(Cl)ccc(c32)O1	-11%
CCn1nc(C)c(CN(C)S(=O)(=O)c2ccc(N3CCCC3=O)cc2)c1C	-1%
Cc1cc(F)ccc1-n1ccc(C(=O)N(C[C@H]2CCOC2)C2CC2)n1	-12%

SMILES	% Inhibition
COCCCn1c(NS(=O)(=O)c2ccccc2)c(S(=O)(=O)c2ccc(C)cc2)c2nc3ccccc3nc21	49%
COc1cc(NC(=O)N2CC(c3noc(-c4ccccc4)n3)C2)cc(OC)c1OC	3%
O=C(NC(Cn1ccccc1=O)c1ccccc1)C1CCOC1 (stereo not drawn)	7%
Cc1ccc2nc3c(c(N)c2c1)CCCCN3C	-20%
Cc1ccc(S(=O)(=O)c2c(C)cc(-c3ccccc3)nc2N2CCOCC2)cc1	12%
COc1ccc(-c2cc(C(=O)Nc3ncc[nH]3)n[nH]2)cc1OC	22%
O=C(Nc1nnc(C2CC2)s1)[C@@H]1Cc2ccccc2O1	5%
Cc1cc(CS(=O)(=O)[C@@H](C)C(=O)NCC(C)C)on1	12%
O[C@](C#CCN1CCOCC1)(c1ccccc1)C1CC1	14%
CC(=O)N1CCN(c2nc3c(s2)C[C@@H](C(=O)NCc2ccccc2F)CC3)CC1	-22%
Cc1ccnc(-c2noc(Cn3c(=O)c(C)cn(C)c3=O)n2)c1	4%
CN1C(=O)N(c2cc(Cl)cc(Cl)c2)C(=O)[C@]12CN(c1ccc(C(=O)O)cn1)C[C@H]2c1ccc(C#N)cc1	15%
Cc1csc(NC(=O)NCCc2cc(F)cc3c2OCOC3)n1	-14%
COc1cc([C@H]2CC(=O)Nc3c2cnn3C)ccc1OCc1ccccc1	-8%
O=C(NC1CCCC1)N1CCN(c2nc3cccnc3n(Cc3ccccc3)c2=O)CC1	8%
O=C1CCCc2nc3[nH]n(-c4ccccc4)c(=O)c3cc21	13%
O=C(C[C@@H]1NC(=O)c2ccccc2NC1=O)NCc1ccc(Cl)cc1Cl	-6%
COc1cccc(CNCCCN2CCOCC2)c1OCc1ccc(Cl)cc1Cl	12%
C[C@@H](C(=O)Nc1cccc2ccccc12)N1CCCCC1	7%
COc1ccc(S(=O)(=O)N(c2onc(C)c2Cl)S(=O)(=O)c2ccc(OC)c(OC)c2)cc1OC	4%
CCCNC(=O)CS(=O)(=O)Cc1cccc(Br)c1C	-14%
Nc1n[nH]c2c(Cl)c3nnc(-c4ccccc4)n3c(Cl)c12	13%
Cc1nn(Cc2ccccc2)c(=O)n1-c1ccc(OCc2ccccc2)cc1	-14%
CC1CCN(c2nc3c(c(Oc4cccc(F)c4)n2)CN(Cc2ccccn2)CC3)CC1	21%
O=C(N[C@H](c1ccccc1)C1CC1)C(c1ccccc1)c1ccccc1	11%
CCCN1C(=O)c2ccccc2N2C(=O)CC[C@@]12C(=O)Nc1ccccc1	97%

SMILES	% Inhibition
CCS(=O)(=O)Nc1ccc(Br)cc1Cl	-1%
Cc1cc(NC(=O)[C@H](C)OC(=O)c2ccc3c(c2)OCC(=O)N3)on1	-19%
CCn1nccc1C(=O)NC1CCN(c2nnc3ccc(Cl)cn23)CC1	10%
Cn1c(Cc2n[n+]3c(-c4ccccc4)cc(-c4ccccc4)nc3n2C)n[n+]2c(-c3ccccc3)cc(-c3ccccc3)nc12	95%
Cc1nc(Cn2nnc(NC(=O)c3cccc(F)c3)c2C)no1	8%
COc1ccc2[nH]c3c(c2c1)CCN(C(=O)c1ccc(C)c(C)c1)[C@@H]3c1ccccc1OC	86%
CC1(CCCCNC(=O)N2CC[C@H](S(C)(=O)=O)C2)OCCO1	6%
Cc1nn(-c2ccccc2)c2nc(Cc3ccccc3)nc(N3CCCN(C(=O)NC4CCCCC4)CC3)c12	8%
CC(NS(C)(=O)=O)C(=O)N1CCC(F)(c2cc(F)cc(F)c2)C1 (stereo not drawn)	12%
Cc1cccc(NC(=O)Nc2cc(F)c3[nH]c(=O)ccc3c2)c1	-7%
COc1cccc(C(=O)Nc2noc(-c3cccc(OC)c3)c2-c2ccc(Cl)cc2)c1	-19%
Clc1cccc(N2CCN(Cc3nc(-c4ccco4)no3)CC2)c1	-1%
COc1cccc(NC(=O)N2C[C@@H]3C[C@H](NS(C)(=O)=O)[C@H]2C3)c1	8%
COc1cccc(-c2nc3n(c2C(=O)Nc2ccccc2C#N)CCS3(=O)=O)c1	9%
Cc1nnc(N2CC[C@H](c3nnc[nH]3)C2)s1	4%
Cc1nc2sc(C(=O)Nc3ccc4ccccc4c3)c(N)c2c(C)c1C	9%
CCn1cc([C@H](CC(=O)N2CCN(Cc3ccc4c(c3)OCO4)CC2)c2cccc(OC)c2)c2ccccc21	2%
COc1ccc(Cl)cc1NC(=O)Cc1c(C)nc2nc(-c3ccccc3C)nn2c1C	6%
COc1cc(C(=O)Nc2ccc3sc(NC(=O)c4cc(OC)c(OC)c(OC)c4)nc3n2)cc(OC)c1OC	67%
CCc1ccccc1Nc1nc(C)c(C(=O)NCc2cccnc2)s1	-22%
CCn1c(=O)c(N2CCC[C@H](C(=O)NCc3ccccc3OC)C2)nc2cccnc21	-3%
COc1ccc(C(O)CN2CCC(c3ccccc3)C2)cc1F (stereo not drawn)	9%
CN(C)CCN(C)c1ccc(Br)cc1NCc1cncn1C	39%
COc1ccc2cccc(NC(=O)c3cc(-c4cc(OC)c(OC)c(OC)c4)n[nH]3)c2n1	51%
O=C1c2[nH]nc(-c3cccs3)c2[C@@H](c2cccc(O)c2)N1c1nccs1	5%
